# Compound activity from PubChem BioAssay.
# Sm TGR block – qHTS Assay for the Inhibitors of Schistosoma Mansoni Peroxiredoxins; purified TGR, DTNB reduction, TNB absorbance 405 nm; Potency, µM (top dose mostly 114 µM), inactives show at the highest dose activity change, negative = inhibition, most hits filed as inhibitors; actives 3% (n = 360,000); AID 485364, 2010; note: potency is the fitted concentration of half-maximal effect; % is set by controls: 0 for no effect and ±100 for the full control effect; nearly all actives have a fitted effect of over 60% in size
#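 Kinetic colorimetric format: TGR-catalysed, NADPH-driven DTNB reduction monitored via TNB absorbance. Enzyme dispensed at 20 nM; compound exposure 15 min at room temperature before reaction start.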
# Pf growth 96h – Primary qHTS for delayed death inhibitors of the malarial parasite plastid, 96 hour incubation. P. falciparum luciferase reporter growth, 96 h. Potency, µM (titrated, usually from 28.7 µM), for the others: at the highest dose activity change, negative = inhibition, actives largely listed as inhibitors. actives 6.9% (n = 320,000). AID 504834, 2011; note: potency is the fitted concentration of half-maximal effect; % is set by controls: 0 for no effect and ±100 for the full control effect
#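 Parasite growth measured via integrated firefly luciferase reporter in P. falciparum. Infected erythrocytes at 2% hematocrit, 0.05% parasitemia final were treated 96 hours at 37 C under 5% CO2, and luminescence was read.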
# CHX counter – Cycloheximide Counterscreen for Small Molecule Inhibitors of Shiga Toxin; max response, %; AID 2314, 2010; cell reporter, cycloheximide protein synthesis inhibition counterscreen; actives 12% (n = 300,000); in the data active = max response mostly above about 13%, no sharp cut-off; inactive = mostly below about 14%; note: read at 38.3 µM for the half of the compounds with a filed dose; 0% is about no effect
# Shiga inhibitor – A qHTS for Small Molecule Inhibitors of Shiga Toxin; Vero cells, Shiga toxin protein synthesis inhibition reporter; inhibition, % at 38.7 µM; actives 9.2% (n = 290,000); AID 2315, 2010; in the data active = inhibition mostly above about 28%, no sharp cut-off; inactive = mostly below about 43%; note: 0% is about no effect
# NS1 function inh – qHTS Assay for Inhibitors of Influenza NS1 Protein Function; Potency, µM (top dose mostly 46.1 µM), inactives show at the top dose activity, positive = more growth; actives 0.4% (n = 270,000); AID 2326, 2010; calls by dose curve; note: potency is the fitted concentration of half-maximal effect; actives are rising curves; nearly all actives have a fitted effect of over 50% in size
#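 In this qHTS, NS1 from influenza A is expressed in budding yeast, where it slows growth. Cells are switched from glucose to 2% galactose medium (pH 6.0, -URA), treated with compound, and growth recovery is read at OD600.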
# Pf growth 48h – Primary qHTS for delayed death inhibitors of the malarial parasite plastid, 48 hour incubation; actives 5.9% (n = 310,000); P. falciparum luciferase growth in erythrocytes, 48 h; Potency, µM (highest dose often 28.7 µM), for inactives: top-dose activity change, negative = inhibition, usual class: inhibitors; note: potency is the fitted concentration of half-maximal effect; % is set by controls: 0 for no effect and ±100 for the full control effect
#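 Here the parasites carry a stable luciferase gene and grow inside erythrocytes in Albumax-based RPMI medium with compound for one erythrocytic cycle. Activity is scored as loss of luminescent signal.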
# Active calls of the source: *; i = inactive; u = inconclusive; x = not tested or not shown; [ ] = dose if it differs, or a comment. Hits are enriched below; roughly 21% of the tested compounds scored in any of these assays. Unless noted, calls come from the whole dose curve; as a rule, active = well fitted curve in the direction sought with a large enough effect; inconclusive = small, poorly fitted or top-dose-only effect, or another doubt; inactive = no such curve, though single readings can be large; an effect the other way counts as inactive or inconclusive.
SMILES,Sm TGR block,Pf growth 96h,CHX counter,Shiga inhibitor,NS1 function inh,Pf growth 48h
CSc1ccccc1OCc1cc(C(=O)NCCC2CCCCO2)no1 (stereo not given),1%,u,33*,45*,5%,-7%
Cc1ccccc1N1CCN(C(=O)c2ccccc2NC(=O)c2ccccc2C(=O)O)CC1,-4%,10%,-1,-3,3%,5%
CC(c1c(O)c2ccccc2[nH]c1=O)C1(C)CCC(O)C(C)(C)O1 (stereo not given),11%,u,-1,-14,3%,u
Cc1noc(C)c1CSCC(=O)Nc1nc2c(F)cc(F)cc2s1,-19%,u,x,x,x,u
O=C(c1ccccc1Br)N1CCc2c([nH]c3ccccc23)C1,5%,34%,-6,-1,-31%,-3%
C[C@H](NC(=O)c1ccccc1)C(=O)N1CCC2(CC1)NCCc1[nH]cnc12,-10%,24%,-1,1,0%,11%
O=C(Cc1ccccc1)NCC(=O)OCC(=O)c1ccc(OC(=O)c2ccccc2)cc1,2%,45%,1,-8,15%,-6%
COc1ccnc(CSC(N)=Nc2ccccc2OC)c1,-34%,u,75*,91*,4%,40%
Fc1ccccc1NC(=S)NCCc1cccc(Cl)c1,-35%,u,40*,78*,-33%,-16%
CN(C)S(=O)(=O)c1ccc(S(=O)(=O)N(CC(=O)Nc2ccccc2)CC2CCCO2)cc1 (stereo not given),-3%,12µM*,4,18,0%,-11%
Cc1nc2ccccc2n1S(=O)(=O)c1ccc(S(=O)(=O)N2CCCCCC2)cc1,14%,u,3,28,-7%,68%
Cc1ccc(NC(=O)c2ccc(S(=O)(=O)N3CCOCC3)cc2)cc1,2%,-17%,29*,42,2%,-18%
COc1ccccc1CO/N=C/c1cccn1-c1nccc(N(C)C)c1C#N,1%,u,-2,-8,4%,x
CCCCC(=O)N1CCN(c2nc3ccc(F)cc3s2)CC1,-9%,-18%,12,35*,-25%,167%
CCC1CN(C(=O)Nc2ccc(C)cc2)c2cc(C)ccc2O1 (stereo not given),2%[57.1 µM],1%,12*,21,-40%,u
Cc1cc(C(=O)N/N=C/c2ccccc2Br)no1,0%,0%,36*,60*,-15%,73%
COCC(C)NC(=O)c1oc2c(c1C)C1(CCC2)SCCS1 (stereo not given),1%,u,8,25,-40%,-25%
COc1cccc(NC(=O)c2sc(-n3nc(C)c(Cc4ccccc4Cl)c3C)nc2C)c1,4%,x,x,x,x,x
Cc1nc(NC(=O)c2cccc(-c3cc4ccccc4oc3=O)c2)ccc1Br,5%,-18%,2,31,22%,95%
Clc1ccc(Nc2ncn[nH]2)c(Cl)c1,x,21%,2,34,3%,1%
COc1ccccc1CNC(=O)Cn1c(=O)nc(-c2ccccc2)c2ccccc21,-5%,x,x,x,x,x
COc1cc(CNc2ccc3[nH]c(=O)[nH]c3c2)ccc1OCc1c(F)cccc1Cl,-29%,29%,2,7,6%,12%
CCOC(=O)N1CCC(NC(=O)c2ccc3c(c2)N(C)CCS3)CC1,-25%,u,8,-5,-2%,12µM*
Cc1ccc(-c2noc(CCC(=O)NCC3CCCO3)n2)cc1 (stereo not given),-5%,34%,-3,2,-12%,x
Cc1occc1-c1nnc(SCC(=O)N(C)C)o1,-11%,54%,33*,54,-7%,x
SMILES,Sm TGR block,Pf growth 96h,CHX counter,Shiga inhibitor,NS1 function inh,Pf growth 48h
CCc1cc2cc(C)ccc2nc1SCC(=O)NC1CCCC1,8%,-4%,-1,-13,-24%,u
COc1cc(SC#N)ccc1N=Cc1c(C)[nH]n(-c2ccc(C)cc2C)c1=O,6%,u,7,-2,-71%,u
O=C(N/N=C/c1ccc2cccnc2c1)c1ccco1,-1%,58%,25,72*,x,482%
O=C1c2ccccc2C2=Nc3ccccc3SC(c3cccc(F)c3)C12 (stereo not given),-3%,u,-2,-6,10%,0.59µM*
CC1C=C[C@@H]2[C@H](C1)C(=O)N(Cc1ccccc1)[C@H]2c1ccccc1Br (stereo not given in full),x,x,13,i,x,x
CNC(=O)c1ccc(-c2sc3nc(N4CCOCC4)c4c(c3c2N)CCCC4)o1,-27%,u,-5,-15,10%,12µM*
O=C(CC1SC(=Nc2ccccc2)N(Cc2ccccn2)C1=O)Nc1ccc(Br)cc1 (stereo not given),0%,u,20*,48*,u,-71%
Cc1ccccc1-n1nc2c(c1NC(=O)c1c(-c3ccccc3Cl)noc1C)CSC2,-27%,u,-9,-6,7%,12µM*
O=C(Nn1cnc2ccccc2c1=O)c1ccccc1[N+](=O)[O-],0%,-15%,24,22,x,12%
CCC(C)(C)n1nnnc1CN(Cc1cc2cc(OC)c(OC)cc2[nH]c1=O)C1CCCC1,25µM*,67%,6,-5,6%,8%
CCOc1cc(CNc2ccc(N(C)C)cc2)cc(Br)c1OCC(=O)NC(C)(C)C,-31%,u,36*,38*,-19%,0.66µM*
Cc1cc(N/N=C/c2cccc(Br)c2)nc2ccccc12,-9%,39%,33*,24*,-9%,u
O=C(N/N=C\C=C\c1ccc2c(c1)OCO2)c1cccnc1,-11%,u,18*,78*,10%,8%
Cc1c(C#N)c(NC(=O)c2cccc(Cl)c2)n(Cc2ccccc2)c1C,-11%,13µM*,-1,-4,-5%,12µM*
Cc1cc(C)c(S(=O)(=O)Nc2ccc3oc4c(c3c2)CCCC4)cc1C,3%,x,x,x,x,x
CCc1c(C)nc2c(-c3ccccc3)c(-c3ccccc3)[nH]n2c1=O,-23%,14%,1,4,4%,-6%
Cc1ccc(S(=O)(=O)Nc2cccc(-n3cnnn3)c2)cc1C,-2%,-15%,-1,-13,7%,11%
COc1cccc(-c2c(C(=O)N/N=C/c3ccc(C)s3)nnn2-c2nonc2N)c1,-1%,4.1µM*,-4,-8,6%,10µM*
COc1ccc2c(c1)CC1(CN2C)C(=O)NC(=O)N(CCc2ccccc2)C1=O (stereo not given),40µM*,0%[5.75 µM],-1,-10,11%,-12%
Cc1ccc(C)c(NC(=S)N/N=C2\CCc3ccccc32)c1,-6%,5.2µM*,14,14,-1%,51%
Cc1ccccc1OCC(=O)OCc1cc(=O)n2nc(C3CCCCC3)sc2n1,-1%,x,x,x,x,x
COc1cc2nc(C(C)(C)C)oc(=O)c2cc1OC,4%,33%,-1,27,9%,22%
NS(=O)(=O)c1ccc(NC(=O)/C=C/c2ccc3c(c2)OCO3)cc1,11%,31%,5,18,x,21%
Cc1cc(=O)[nH]c(SCC(=O)N2CCN(c3ccccc3)CC2)n1,3%,x,x,x,x,x
O=C(CCNC(=O)c1ccc([N+](=O)[O-])cc1)NCCC1=CCCCC1,5%,-12%,x,x,x,-5%
Cc1cc(C)nc(SCC(=O)N/N=C/c2cccn2-c2cccc(C(F)(F)F)c2)n1,-32%,13µM*,-7,43,18%,9.3µM*
